# From the supplement of paper PMC8728848
# The full list was thinned out, with the strongest signals kept by preference.
# B1: Gal 7 (Homo sapiens) (protein)
# chain: MSNVPHKSSLPEGIRPGTVLRIRGLVPPNASRFHVNLLCGEEGGSDAALHFNPRLDTSEVVFNSKEGGSWGREERGPGVPFGRGQPFEVLIIASDDGFKAVVGDAQYHHFRHRLPLARVRLVEVGGDVQLDSVRIF
# Experiments:
# Experiment in all cases: glycan array binding signal (z-score within array); higher = stronger binding
# Conditions in all cases: glycan notation: IUPAC condensed, linker removed
# [1] = molecular target: Gal(b1-4)GlcNAc(b1-3)Gal(b1-4)GlcNAc(b1-3)Gal(b1-4)GlcNAc(b1-2)[Gal(b1-4)GlcNAc(b1-3)Gal(b1-4)GlcNAc(b1-3)Gal(b1-4)GlcNAc(b1-6)]Man(a1-6)[Gal(b1-4)GlcNAc(b1-3)Gal(b1-4)GlcNAc(b1-3)Gal(b1-4)GlcNAc(b1-2)Man(a1-3)]Man(b1-4)GlcNAc(b1-4)[Fuc(a1-6)]GlcNAc
# Method in brief: (§1)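 Columns mapping to the same glycan were averaged after glycan names were converted to IUPAC-condensed notation. The data come from 3228 arrays in the Consortium for Functional Glycomics database, limited to those with an available protein sequence. Binding is reported as a within-array Z-score averaged across arrays of one protein sequence and across linkers.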
# [2] = molecular target: Gal(b1-4)GlcNAc(b1-3)Gal(b1-4)GlcNAc(b1-3)Gal(b1-4)GlcNAc(b1-3)Gal(b1-4)GlcNAc(b1-2)[Gal(b1-4)GlcNAc(b1-3)Gal(b1-4)GlcNAc(b1-3)Gal(b1-4)GlcNAc(b1-3)Gal(b1-4)GlcNAc(b1-6)]Man(a1-6)[Gal(b1-4)GlcNAc(b1-3)Gal(b1-4)GlcNAc(b1-3)Gal(b1-4)GlcNAc(b1-3)Gal(b1-4)GlcNAc(b1-2)Man(a1-3)]Man(b1-4)GlcNAc(b1-4)[Fuc(a1-6)]GlcNAc
# Method in brief: as §1
# [3] = molecular target: Gal(b1-4)GlcNAc(b1-3)Gal(b1-4)GlcNAc(b1-3)Gal(b1-4)GlcNAc(b1-3)Gal(b1-4)GlcNAc(b1-3)Gal(b1-4)GlcNAc(b1-2)Man(a1-3)[Gal(b1-4)GlcNAc(b1-3)Gal(b1-4)GlcNAc(b1-3)Gal(b1-4)GlcNAc(b1-3)Gal(b1-4)GlcNAc(b1-3)Gal(b1-4)GlcNAc(b1-2)Man(a1-6)]Man(b1-4)GlcNAc(b1-4)GlcNAc
# Method in brief: as §1
# [4] = molecular target: Gal(b1-4)GlcNAc(b1-3)Gal(b1-4)GlcNAc(b1-3)Gal(b1-4)GlcNAc(b1-3)Gal(b1-4)GlcNAc(b1-3)Gal(b1-4)GlcNAc(b1-2)Man(a1-3)[Gal(b1-4)GlcNAc(b1-3)Gal(b1-4)GlcNAc(b1-3)Gal(b1-4)GlcNAc(b1-3)Gal(b1-4)GlcNAc(b1-3)Gal(b1-4)GlcNAc(b1-2)Man(a1-6)]Man(b1-4)GlcNAc(b1-4)[Fuc(a1-6)]GlcNAc
# Method in brief: as §1
# [5] = molecular target: Gal(b1-4)GlcNAc(b1-3)Gal(b1-4)GlcNAc(b1-3)Gal(b1-4)GlcNAc(b1-3)Gal(b1-4)GlcNAc(b1-3)Gal(b1-4)GlcNAc(b1-2)[Gal(b1-4)GlcNAc(b1-3)Gal(b1-4)GlcNAc(b1-3)Gal(b1-4)GlcNAc(b1-3)Gal(b1-4)GlcNAc(b1-3)Gal(b1-4)GlcNAc(b1-6)]Man(a1-6)[Gal(b1-4)GlcNAc(b1-3)Gal(b1-4)GlcNAc(b1-3)Gal(b1-4)GlcNAc(b1-3)Gal(b1-4)GlcNAc(b1-3)Gal(b1-4)GlcNAc(b1-2)Man(a1-3)]Man(b1-4)GlcNAc(b1-4)[Fuc(a1-6)]GlcNAc
# Method in brief: as §1
# [6] = molecular target: Gal(b1-4)GlcNAc(b1-3)Gal(b1-4)GlcNAc(b1-3)GalNAc
# Method in brief: as §1
# [7] = molecular target: Gal3S(b1-3)GalNAc
# Method in brief: as §1
# [8] = molecular target: Gal3S(b1-4)Glc6S
# Method in brief: as §1
# [9] = molecular target: Gal3S(b1-4)[Fuc(a1-3)]GlcNAc
# Method in brief: as §1
# [10] = molecular target: Gal6S(b1-3)GlcNAc
# Method in brief: as §1
# [11] = molecular target: GalNAc(b1-3)Gal(a1-6)Gal(b1-4)Glc
# Method in brief: as §1
# [12] = molecular target: GlcA(b1-6)Gal
# Method in brief: as §1
# [13] = molecular target: GlcNAc(b1-2)Man(a1-3)[GlcNAc(b1-2)Man(a1-6)]Man(b1-4)GlcNAc(b1-4)GlcNAc
# Method in brief: as §1
# [14] = molecular target: GlcNAc(b1-2)[GlcNAc(b1-4)]Man(a1-3)[GlcNAc(b1-4)][GlcNAc(b1-2)Man(a1-6)]Man(b1-4)GlcNAc(b1-4)GlcNAc
# Method in brief: as §1
# [15] = molecular target: GlcNAc(b1-2)[GlcNAc(b1-4)]Man(a1-3)[GlcNAc(b1-4)][GlcNAc(b1-2)[GlcNAc(b1-6)]Man(a1-6)]Man(b1-4)GlcNAc(b1-4)GlcNAc
# Method in brief: as §1
# [16] = molecular target: GlcNAc(b1-2)[GlcNAc(b1-6)]Man(a1-6)[GlcNAc(b1-2)Man(a1-3)]Man(b1-4)GlcNAc(b1-4)GlcNAc
# Method in brief: as §1
# [17] = molecular target: GlcNAc(b1-3)Gal(b1-4)GlcNAc(b1-3)Gal(b1-4)GlcNAc(b1-3)Gal(b1-4)GlcNAc(b1-2)[GlcNAc(b1-3)Gal(b1-4)GlcNAc(b1-3)Gal(b1-4)GlcNAc(b1-3)Gal(b1-4)GlcNAc(b1-6)]Man(a1-6)[GlcNAc(b1-3)Gal(b1-4)GlcNAc(b1-3)Gal(b1-4)GlcNAc(b1-3)Gal(b1-4)GlcNAc(b1-2)Man(a1-3)]Man(b1-4)GlcNAc(b1-4)[Fuc(a1-6)]GlcNAc
# Method in brief: as §1
# [18] = molecular target: GlcNAc(b1-3)Gal(b1-4)GlcNAc(b1-3)Gal(b1-4)GlcNAc(b1-3)Gal(b1-4)GlcNAc(b1-3)Gal(b1-4)GlcNAc(b1-2)Man(a1-3)[GlcNAc(b1-3)Gal(b1-4)GlcNAc(b1-3)Gal(b1-4)GlcNAc(b1-3)Gal(b1-4)GlcNAc(b1-3)Gal(b1-4)GlcNAc(b1-2)Man(a1-6)]Man(b1-4)GlcNAc(b1-4)[Fuc(a1-6)]GlcNAc
# Method in brief: as §1
# [19] = molecular target: GlcNAc(b1-3)Gal(b1-4)GlcNAc(b1-3)Gal(b1-4)GlcNAc(b1-3)Gal(b1-4)GlcNAc(b1-3)Gal(b1-4)GlcNAc(b1-2)[GlcNAc(b1-3)Gal(b1-4)GlcNAc(b1-3)Gal(b1-4)GlcNAc(b1-3)Gal(b1-4)GlcNAc(b1-3)Gal(b1-4)GlcNAc(b1-6)]Man(a1-6)[GlcNAc(b1-3)Gal(b1-4)GlcNAc(b1-3)Gal(b1-4)GlcNAc(b1-3)Gal(b1-4)GlcNAc(b1-3)Gal(b1-4)GlcNAc(b1-2)Man(a1-3)]Man(b1-4)GlcNAc(b1-4)[Fuc(a1-6)]GlcNAc
# Method in brief: as §1
# [20] = molecular target: GlcNAc(b1-3)[GlcNAc(b1-6)]GlcNAc
# Method in brief: as §1
# [21] = molecular target: Man(a1-2)Man(a1-2)Man(a1-3)[Man(a1-2)Man(a1-6)[Man(a1-3)]Man(a1-6)]Man(b1-4)GlcNAc(b1-4)GlcNAc
# Method in brief: as §1
# [22] = molecular target: Man(a1-2)Man(a1-6)[Man(a1-3)]Man(a1-6)[Man(a1-2)Man(a1-2)Man(a1-3)]Man(b1-4)GlcNAc(b1-4)GlcNAc
# Method in brief: as §1
# [23] = molecular target: Man(a1-3)[Man(a1-6)]Man(a1-6)[Man(a1-2)Man(a1-3)]Man(b1-4)GlcNAc(b1-4)GlcNAc
# Method in brief: as §1
# [24] = molecular target: Neu5Ac(a2-3)Gal(b1-3)[Fuc(a1-4)]GlcNAc(b1-3)Gal(b1-4)[Fuc(a1-3)]GlcNAc
# Method in brief: as §1
# [25] = molecular target: Neu5Ac(a2-3)Gal(b1-4)GlcNAc(b1-2)Man(a1-3)[GlcNAc(b1-2)Man(b1-4)GlcNAc(b1-2)Man(a1-6)]Man(b1-4)GlcNAc(b1-4)GlcNAc
# Method in brief: as §1
# [26] = molecular target: Neu5Ac(a2-3)Gal(b1-4)GlcNAc(b1-3)Gal(b1-4)GlcNAc(b1-3)GalNAc
# Method in brief: as §1
# [27] = molecular target: Neu5Ac(a2-3)Gal(b1-4)[Fuc(a1-3)]GlcNAc
# Method in brief: as §1
# [28] = molecular target: Neu5Ac(a2-3)[GalNAc(b1-4)]Gal(b1-4)GlcNAc
# Method in brief: as §1
# [29] = molecular target: Neu5Ac(a2-6)Gal(b1-4)GlcNAc(b1-2)[Neu5Ac(a2-6)Gal(b1-4)GlcNAc(b1-6)]Man(a1-6)[Neu5Ac(a2-6)Gal(b1-4)GlcNAc(b1-2)Man(a1-3)][GlcNAc(b1-4)]Man(b1-4)GlcNAc(b1-4)GlcNAc
# Method in brief: as §1
# [30] = molecular target: Neu5Ac(a2-8)Neu5Ac(a2-8)Neu5Ac(a2-3)Gal(b1-4)Glc
# Method in brief: as §1
binder,measurement,setting,value
B1,glycan array binding signal (z-score),[1],4.93
same,glycan array binding signal (z-score),[2],5.2
same,glycan array binding signal (z-score),[3],4.95
same,glycan array binding signal (z-score),[4],4.93
same,glycan array binding signal (z-score),[5],5.14
same,glycan array binding signal (z-score),[6],-0.127
same,glycan array binding signal (z-score),[7],0.538
same,glycan array binding signal (z-score),[8],2.04
same,glycan array binding signal (z-score),[9],-0.312
same,glycan array binding signal (z-score),[10],-0.324
same,glycan array binding signal (z-score),[11],-0.319
same,glycan array binding signal (z-score),[12],-0.332
same,glycan array binding signal (z-score),[13],-0.324
same,glycan array binding signal (z-score),[14],-0.311
same,glycan array binding signal (z-score),[15],-0.33
same,glycan array binding signal (z-score),[16],-0.2
same,glycan array binding signal (z-score),[17],5.04
same,glycan array binding signal (z-score),[18],4.94
same,glycan array binding signal (z-score),[19],5.06
same,glycan array binding signal (z-score),[20],-0.33
same,glycan array binding signal (z-score),[21],-0.333
same,glycan array binding signal (z-score),[22],-0.185
same,glycan array binding signal (z-score),[23],-0.158
same,glycan array binding signal (z-score),[24],-0.197
same,glycan array binding signal (z-score),[25],-0.355
same,glycan array binding signal (z-score),[26],-0.259
same,glycan array binding signal (z-score),[27],-0.305
same,glycan array binding signal (z-score),[28],-0.248
same,glycan array binding signal (z-score),[29],-0.274
same,glycan array binding signal (z-score),[30],-0.015
